Bioassay records: PubChem BioAssay, National Center for Advancing Translational Sciences (NCATS)
3T3 cytotox: cytotoxic compounds in NIH 3T3 cells | NIH 3T3 viability, CellTiter-Glo ATP luminescence, 48-72 h | actives 4.3% (n = 94,000) | Potency, µM (top dose mostly 96.7 µM), for the others: at the highest dose activity change, negative = cytotoxicity, hits mostly inhibitors; further: nearly all actives have a fitted effect of over 55% in size
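ATP-dependent luminescence (CellTiter-Glo) served as the viability signal for NIH 3T3 cells treated with compound for 48 or 72 hr at 37 °C.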
HEK cytotox: cytotoxic compounds in HEK 293 cells; HEK 293 viability, ATP luminescence (CellTiter-Glo), 48-72 h; Potency, µM (top dose mostly 115 µM), for the others: at the top dose activity change, negative = cytotoxicity, most hits filed as inhibitors; actives 6.6% (n = 94,000); further: nearly all actives have a fitted effect of over 60% in size
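HEK 293 cells at 250 cells/well were exposed to compounds by pintool transfer for 48 or 72 hr at 37 degree Celsius, 5% CO2. Viability was read as ATP-coupled luminescence with CellTiter-Glo after 10 min at room temperature.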
FLuc inh: Photinus pyralis luciferase inhibition; AID 1347043; P08659; purified P. pyralis luciferase, luminescence, biochemical; Potency, µM (top dose mostly 115 µM), usual class: inhibitors; actives 2.5% (n = 76,000); further: nearly all actives have a fitted effect of over 65% in size
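Purified 10nM P. pyralis luciferase with 10uM D-luciferin and 10uM ATP in 50mM Tris acetate pH 7.5, 10mM Mg acetate, 0.01% Tween-20, 0.05% BSA. qHTS titration; luminescence read by CCD imager.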
hNpr1 antagonist: human Npr1 receptor antagonism; HEK293 hNpr1 GloSensor cGMP, ANP-stimulated luminescence; Potency, µM (series often up to 46.3 µM), inactives show at the top dose activity change, negative = inhibition, most hits filed as inhibitors; actives 1.6% (n = 76,000); AID 1347048; calls by dose curve; further: nearly all actives have a fitted effect of over 60% in size
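HEK293 cells stably expressing human Npr1 and cGMP GloSensor pGS-40F, loaded 2 h with 2% GloSensor reagent, given compound 30 min at room temperature. Luminescence read before and 20 min after 0.1 nM hNppA.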
The depositor's hits bear a star; i = inactive; u = inconclusive; x = no result shown; ! = not confirmed by another sample; [ ] = another dose, or the depositor's remark. Hits are enriched below; roughly 11% of the tested compounds scored in any of these assays. Unless noted, the call rests on the fitted dose curve; in most records, active means well fitted curve in the direction sought with a large enough effect; inconclusive means small, poorly fitted or top-dose-only effect, or another doubt; inactive means no such curve, though single readings can be large; an effect the other way counts as inactive or inconclusive. On the % scale 0 is the no-effect control and ±100 the full control effect; potency means the concentration at half of the fitted maximal effect.

SMILES | 3T3 cytotox | HEK cytotox | FLuc inh | hNpr1 antagonist
COc1ccc(-n2c(=O)c(C(=O)NCc3cccs3)nc3cccnc32)cc1 | -16% | 3% | x | x
Cc1noc2c(N3CCN(Cc4ccccc4)CC3)cc(-c3cccnc3)nc12 | u | 63µM* | i | -17%[70.6 µM]
O=C(NCc1ccccn1)C1CCN(c2nccc(-c3cccnc3)n2)CC1 | u | i | i | -1%
COc1cc(-c2cnc3n[nH]c(-c4ccccc4)c3n2)ccn1 | u | u | i | -2%[70.6 µM]
COc1ccc(NC(=O)c2ccc3c(c2)NC(C)(COc2ccccc2)CO3)cc1OC (stereo unspecified) | u | u | i | -17%[70.6 µM]
CN(C)C(=O)CCc1ccc2c(c1)CN(C(=O)CC1CCCC1)CCO2 | -34% | u | x | x
COc1ccc(NC(=O)N2CCc3c(C(=O)NCCCN(C)C)cccc32)cc1 | -5% | -7% | 35µM* | -1%
O=C(c1ccc(Cl)cc1)N1CCC2(CC1)Cc1ccccc1NC2=O | 28µM*! | u | i | 2%
O=C(C1CCCN1C(=O)Nc1ccccc1)N1CCC(N2CCOCC2=O)CC1 (stereo unspecified) | -15% | -17% | x | x
COc1ccc(Nc2ccnc(N3CCCC(C(=O)NCCc4ccc(F)cc4)C3)n2)cc1 (stereo unspecified) | 25µM* | 32µM* | x | x
O=C(NCc1nnc2cc(-c3nc(C4CC4)no3)ccn12)c1ccccc1 | -1% | u | i | 4%
O=C(NC1CC1)c1ccccc1OC1CN(Cc2ccc(C(F)(F)F)cc2)C1 | u | 89µM* | i | 3%
CN(C)c1ccc(NC(=S)N[C@H]2CO[C@H]3[C@@H]2OC[C@H]3OC(=O)Nc2cccc3ccccc23)cc1 | u | -27% | 32µM* | -3%
CCOC(=O)C1CCN(C(=O)c2ccc3nnc(-c4ccc(OC(F)(F)F)cc4)n3c2)CC1 | u | -17% | x | x
Cc1ccc(Nc2ccnc(N3CCCC(C(=O)NCc4ccc5c(c4)OCO5)C3)n2)cc1 (stereo unspecified) | 13µM* | 7.9µM* | x | x
COCCOCC(=O)NCC12CCC=C1N(C)C(=O)CC2 (stereo unspecified) | -20% | 1% | x | x
Cc1ccc(CNC(=O)N2CC(N(CC(C)C)C3CCN(C)CC3)C2)cc1 | -4% | i | x | x
COc1ccc(S(=O)(=O)Nc2ccc(C)n(CC(=O)N(C)Cc3ccco3)c2=O)cc1 | 3% | 32µM* | i | -1%
O=C(NCc1ccc(C(F)(F)F)cc1)C1CCCN(c2nccc(Nc3ccccc3F)n2)C1 (stereo unspecified) | 32µM* | u | x | x
COc1ccc(-c2[nH]nc3ncc(-c4ccccc4O)nc23)c(C)c1 | u | 28µM* | i | -23%[70.6 µM]
COc1ccc(-c2ccc3c(n2)CN(C)C(=O)CO3)cc1 | 100µM* | u | u | u
Cc1ccc(C2Cn3cnc(C(=O)N4CCC(C(=O)NC5CCCC5)CC4)c3CO2)cc1 (stereo unspecified) | i | 4% | u | -10%
Cc1cc(C[C@@H]2COC[C@@H]2NC(=O)CCc2ccc(=O)[nH]n2)on1 | i | 5% | i | 0%
CCN1c2cc(C(=O)Nc3ccc(C)cc3)ccc2C(=O)N2CCCC21 (stereo unspecified) | -3% | 5% | i | 6%
Cc1noc(C)c1-c1cc2cc(C(C)C)oc2c(NC2CCN(C)CC2)n1 | u | 32µM* | i | 5%[70.6 µM]
SMILES | 3T3 cytotox | HEK cytotox | FLuc inh | hNpr1 antagonist
CN(C)C[C@@H]1CN(Cc2ccccc2)C[C@H]1NC(=O)c1nn(C)c2ccccc12 | u | 40µM* | x | x
Cn1c2c(c3ccccc31)CN(C(=O)Nc1cccc(Br)c1)CC2 | 32µM* | u | u | -9%
CCOc1ccc(C(=O)N2CCC[C@H]2c2nc(-c3ccccc3Cl)no2)cc1 | 20µM* | u | u | -13%
O=C(C[C@@H]1CCNC[C@@H]1Cc1cc(-c2ccccc2)on1)NC1CCCCC1 | u | 100µM* | i | -10%[70.6 µM]
O=C(c1cc(C2CC2)nc2c1c(C1CCCN1)nn2-c1ccccc1)N1CCC(F)CC1 (stereo unspecified) | 32µM* | u | x | x
CC(C)c1nccn1CCCNC(=O)c1ccc(N2CCC(CO)CC2)nc1 | -22% | -7% | i | 0%
COC1CCN(C(=O)c2ccnc(-c3nnc4ccc(Nc5ccccc5)nn34)c2)CC1 | u | 89µM* | i | -1%[70.6 µM]
O=C1CCN(CC(O)COc2ccccc2)c2ccc(F)cc2CN1CC1CC1 (stereo unspecified) | -25% | u | x | x
